# Where “and” joins values, the source holds several entries; their conditions need not be identical. Identical values can stand only once. Calls of active or inactive are those of the source.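 How the source made its calls, unless noted: active means inhibition at or above 50% relative to wild type and mutant plate controls; inactive means inhibition below 50%.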
# Legend:
# [1] = inhibitors of TNFa-induced NFkB p65 translocation, primary screen, imaging, HUVEC, MLSMR starter and 10KST1 sets (AID 438;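 active means inhibition above 20% together with a positive visual image hit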;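 further: compound added about 3h40 before a 20 min TNFalpha stimulation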;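 on inhibition: signal is the nuclear over cytoplasmic p65 intensity ratio per well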); conditions: HUVEC TNFa-induced p65 nuclear translocation; cell count: measured here: nuclei count (cytotoxicity indicator), at 2.08 µM; inhibition: at 2 µM, stronger effect = higher value, 0% TNFa-plus-vehicle, 100% no-TNFa wells
# [2] = reduction of polyQ htt aggregates in cells – imaging, exon1htt(103Q)mCFP cells, high-content imaging, primary screen (AID 483;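 active means visual image review flags a hit and inhibition of aggregation exceeds 20%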;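 further: compound exposure lasted 3 days before fixation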;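 on nuclei count: percent of the per-plate median nuclei count of sample wells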); conditions: exon1htt(103Q)mCFP cell line, aggregate imaging, at 2 µM; inhibition of aggregation: stronger effect = higher value; nuclei count: measured here: cell count, toxicity
# [3] = endothelial E-selectin expression blockers – imaging, HUVEC, immunofluorescence, MLSMR starter and 10KST1 sets, primary screen (AID 487;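 active means visually confirmed hit in the image check and inhibition above 20%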;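 on inhibition: signal is fraction of cell area covered by stained E-selectin grains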;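 on nuclei count: 100% = median nuclei count of all wells on the same plate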); conditions: HUVEC TNFalpha-induced E-selectin immunofluorescence imaging, at 2 µM; inhibition: stronger effect = higher value; nuclei count: measured here: cell number, toxicity
# [4] = Primary imaging screen for DUSP6 inhibitors that restore phospho-Erk in transfected HeLa cells, chemical complementation (AID 609;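 active means compounds giving at least 50% inhibition in the cell-based MKP-3 phosphatase rescue imaging test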;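 on inhibition: phospho-Erk level distribution per well compared with pooled transfected vehicle control wells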); conditions: HeLa MKP-3 transfected, phospho-Erk imaging KS statistic, at 10 µM, cells stimulated with TPA for 15 min
# [5] = biological target: Dual specificity protein phosphatase 6 (Homo sapiens) (UniProt Q16828); test: as above; conditions: HeLa MKP-3 transfected, phospho-Erk imaging KS statistic; at 10 µM; stronger effect = higher value; cells stimulated with TPA for 15 min
# Chain of Dual specificity protein phosphatase 6 (Homo sapiens) (Q16828 whole entry, looked up): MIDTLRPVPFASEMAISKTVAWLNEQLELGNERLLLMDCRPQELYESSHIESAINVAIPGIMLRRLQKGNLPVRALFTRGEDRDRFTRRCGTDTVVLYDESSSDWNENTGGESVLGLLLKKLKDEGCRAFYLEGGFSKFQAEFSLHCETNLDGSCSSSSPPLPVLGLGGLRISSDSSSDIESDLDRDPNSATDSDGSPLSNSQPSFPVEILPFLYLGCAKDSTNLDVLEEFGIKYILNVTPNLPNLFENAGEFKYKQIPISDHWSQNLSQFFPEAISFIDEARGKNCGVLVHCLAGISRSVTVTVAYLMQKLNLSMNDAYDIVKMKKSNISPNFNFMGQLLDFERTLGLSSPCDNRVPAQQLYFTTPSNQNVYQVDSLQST
# [6] = biological target: Voltage-gated potassium channel subunit beta-2 (Rattus norvegicus) (UniProt P62483); test: inhibitors of rat Kvbeta2 reductase activity – biochemical, NADPH fluorescence, primary screen (AID 622;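 active means fluorescence slope higher than the sample average by over 3 SD, cut at about -0.22 in these data, passing the limit was not always enough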;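 further: slope of raw intensity against log time taken from 70 to 1610 s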); conditions: recombinant KvBeta, 4-cyanobenzaldehyde reduction, at 10 µM, stronger effect = higher value
# Chain of Voltage-gated potassium channel subunit beta-2 (Rattus norvegicus) (P62483 whole entry, looked up): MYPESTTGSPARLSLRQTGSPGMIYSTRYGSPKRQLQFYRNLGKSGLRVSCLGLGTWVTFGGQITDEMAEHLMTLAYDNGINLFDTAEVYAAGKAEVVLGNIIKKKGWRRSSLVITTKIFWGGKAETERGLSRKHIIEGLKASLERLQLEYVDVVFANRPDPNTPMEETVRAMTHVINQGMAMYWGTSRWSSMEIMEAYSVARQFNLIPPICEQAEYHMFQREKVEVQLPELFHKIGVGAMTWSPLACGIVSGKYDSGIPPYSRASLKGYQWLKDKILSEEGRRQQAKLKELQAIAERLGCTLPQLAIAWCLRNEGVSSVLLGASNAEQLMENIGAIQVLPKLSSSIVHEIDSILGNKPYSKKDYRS
# [7] = biological target: Voltage-gated potassium channel subunit beta-2 (Rattus norvegicus) (UniProt P62483); test: enhancers of rat Kvbeta2 NADPH turnover – biochemical, NADPH fluorescence, primary screen (AID 623;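 active means NADPH fluorescence slope more negative than the mean of all samples by about 3 SD, 99.7% confidence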;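 further: fluorescence intensity change per second fitted from 20 to 320 s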); conditions: Recombinant KvBeta, NADPH fluorescence decrease slope, 10 min; at 10 µM; stronger effect = lower value
# [8] = biological target: Alpha-2C adrenergic receptor (Homo sapiens) (UniProt P18825); test: compounds altering alpha2C-coupled GIRK flux – cell-based, HEK293 alpha2C/GIRK1/2, thallium flux, primary screen (AID 624;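 active means fluorescence slope after compound addition differing from the mean of all screened samples at 99.7% confidence, in either direction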;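 further: slope of fluorescence ratio to pre-addition baseline per second over 15 to 24 s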); conditions: thallium flux BTC fluorescence, at 10 µM, actives lie on both sides
# Chain of Alpha-2C adrenergic receptor (Homo sapiens) (P18825 whole entry, looked up): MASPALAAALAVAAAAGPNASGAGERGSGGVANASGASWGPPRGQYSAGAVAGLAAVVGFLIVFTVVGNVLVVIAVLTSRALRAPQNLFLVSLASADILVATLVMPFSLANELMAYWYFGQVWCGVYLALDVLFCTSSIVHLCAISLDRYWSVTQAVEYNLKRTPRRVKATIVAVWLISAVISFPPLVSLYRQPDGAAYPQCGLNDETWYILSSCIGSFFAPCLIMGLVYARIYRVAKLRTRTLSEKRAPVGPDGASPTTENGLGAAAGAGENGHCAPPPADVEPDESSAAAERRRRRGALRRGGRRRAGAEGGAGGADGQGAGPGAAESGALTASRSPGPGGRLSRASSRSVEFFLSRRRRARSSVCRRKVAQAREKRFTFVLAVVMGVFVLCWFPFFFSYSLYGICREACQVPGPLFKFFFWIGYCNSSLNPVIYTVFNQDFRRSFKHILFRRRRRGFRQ
# [9] = inhibitors of larval lipid processing in zebrafish, primary screen, whole organism, PED6 fluorescence, gall bladder and intestine (AID 686;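 active means a full or partial loss of lipid-probe fluorescence in the fish gall bladder, intestine or both, judged by eye; inactive means no fluorescence loss, or compound toxic to the fish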;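 further: larvae 5 to 7 days old with five fish per well; signal comes from phospholipase A2 cleavage of quenched PED6 carried via bile; overnight exposure to compound and PED6 before scoring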); conditions: Zebrafish larvae PED6 lipid processing, fluorescence scoring; screened at 20 µM (by protocol)
# [10] = loss of swimming-algae plug formation – whole organism, Chlamydomonas reinhardtii, WT vs cilia-less mutant, absorbance, 96-well, primary screen (AID 463189); conditions: Chlamydomonas reinhardtii gravitaxis, OD600 absorbance, 2 days; at 10 µM; stronger effect = higher value;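 further: 0% = wild type cc124 cells in DMSO and 100% = ciliumless bld1 mutant cells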
# [11] = blockers of RIG-like receptor reporter activation – cell-based, Sendai virus stimulus, luciferase, 10K MLSCN set, TLR/RLR signaling modifier project, primary screen (AID 602276;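 active means inhibition at or above 50% at 10 µM; inactive means inhibition below 50%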;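 further: firefly luciferase from ISG56 promoter only with Renilla not read in this screen; 0% = Sendai virus plus DMSO and 100% = medium plus DMSO without virus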); conditions: HEK293 RL24 IRF3 luciferase reporter, at 10 µM, stronger effect = higher value
# [12] = TLR3 IRF3 reporter activation blockers – cell-based, poly I:C stimulus, luciferase, 10K MLSCN set, primary screen (AID 602277;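 active means inhibition of the reporter signal at or above 50%; inactive means inhibition below 50%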); conditions: HEK293-TLR3 RL24 IRF3 luciferase reporter, at 10 µM, stronger effect = higher value
# [13] = biological target: Muscarinic acetylcholine receptor M4 (Homo sapiens) (UniProt P08173); test: M4-linked GIRK flux change, two-sided – cell-based, HEK293 M4/GIRK, thallium flux, BTC-AM, M4 allosteric agonist project, primary screen (AID 625;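 active means fluorescence slope after compound addition differing from the mean of all tested samples at 99.7% confidence, mostly higher but some lower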;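 further: thallium influx through GIRK channels coupled to M4 in HEK293 cells with BTC-AM dye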); conditions: at 10 µM, actives lie on both sides
# Chain of Muscarinic acetylcholine receptor M4 (Homo sapiens) (P08173 whole entry, looked up): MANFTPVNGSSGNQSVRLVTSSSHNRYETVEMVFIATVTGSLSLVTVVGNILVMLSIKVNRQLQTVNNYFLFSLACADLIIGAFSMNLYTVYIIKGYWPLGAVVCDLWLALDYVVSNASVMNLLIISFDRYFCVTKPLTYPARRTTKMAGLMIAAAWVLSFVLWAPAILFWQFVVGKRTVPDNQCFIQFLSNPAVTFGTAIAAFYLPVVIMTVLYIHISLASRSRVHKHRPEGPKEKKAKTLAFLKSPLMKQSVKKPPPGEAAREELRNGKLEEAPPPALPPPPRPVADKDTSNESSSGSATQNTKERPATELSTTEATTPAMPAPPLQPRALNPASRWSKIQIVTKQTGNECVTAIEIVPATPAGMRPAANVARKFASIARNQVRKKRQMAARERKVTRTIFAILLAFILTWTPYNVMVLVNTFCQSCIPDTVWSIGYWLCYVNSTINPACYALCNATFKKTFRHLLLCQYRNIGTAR
# [14] = measured here: cell density z-score
# [15] = measured here: nuclear c-Myc green intensity z-score
# [16] = measured here: nuclear pErk red intensity z-score, stronger effect = higher value
SMILES,cell count [1],inhibition [1],inhibition of aggregation [2],nuclei count [2],inhibition [3],nuclei count [3],"z-score [4, 14]","z-score [4, 15]","z-score [4, 16]",inhibition [5],fluorescence slope [6],NADPH fluorescence slope [7],slope [8],outcome [9],inhibition [10],inhibition [11],inhibition [12],fluorescence slope [13]
CN1C2C=C3C(C#N)=C(N)C(C#N)(C#N)[C@@H](c4ccc(Cl)cc4)[C@@H]3C1CC2 (some centres not stated),492,-3.5% (inactive),11.7% (inactive),110%,-63.9% (inactive),120%,1.1,-0.782,0.349,-2.47% (inactive),-0.517 (inactive),-1.7e-05 (inactive),0.00502 (inactive),inactive,11.6% (inactive),13.8% (inactive),29.9% (inactive),–
Cn1ccnc1SCCC#N,569,-2.2% (inactive),-3.9% (inactive),110%,-10.9% (inactive),116%,-0.727,0.913,-1.8,6.04% (inactive),-0.51 (inactive),-0.000118 (inactive),0.00562 (inactive),inactive,3.16% (inactive),5.13% (inactive),14.1% (inactive),–
Clc1ccc(Cl)c(-c2ccc(/C=N/c3ncn[nH]3)o2)c1,439,-0.4% (inactive),6.2% (inactive),104%,-127% (inactive),122%,-0.606,-0.195,1.4,-4.27% (inactive),-0.438 (inactive),-5.6e-05 (inactive),0.0057 (inactive),inactive,73.7% (active),13.4% (inactive),18.3% (inactive),–
NC(N)=NS(=O)(=O)c1ccc(N)cc1,630,0.4% (inactive),9.4% (inactive),99.7%,-107% (inactive),136%,0.695,-0.407,-0.348,14.6% (inactive),-0.497 (inactive),-7.4e-05 (inactive),0.00546 (inactive),inactive,-2.06% (inactive),18.4% (inactive),34.4% (inactive),–
COCCc1ccc(OCC(O)CNC(C)C)cc1 (configuration not stated),534,1.4% (inactive),-4.4% (inactive),85.7%,-71.5% (inactive),108%,-1.75,1.07,0.0458,8% (inactive),-0.46 (inactive),-3.7e-05 (inactive),0.00577 (inactive),inactive,-6.24% (inactive) and 33.7% (inactive),15.3% (inactive),32.2% (inactive),–
CCOc1nc(SCCOc2ccccc2)nc(N(C)C)n1,397,-7.1% (inactive),4.3% (inactive),54%,-68.5% (inactive),113%,0.798,-0.437,-0.913,22.8% (inactive),-0.395 (inactive),1.4e-05 (inactive),0.00398 (inactive),inactive,28.4% (inactive),0.0705% (inactive),-11.2% (inactive),–
C=CCn1c(SCC(=O)NC23CC4CC(CC(C4)C2)C3)nc(O)cc1=O,629,-3.7% (inactive),-0.4% (inactive),103%,-39.7% (inactive),129%,-0.394,-0.06,0.754,7.83% (inactive),-0.532 (inactive),-4.2e-05 (inactive),0.00471 (inactive),inactive,12.5% (inactive),17.8% (inactive),24.6% (inactive),–
O=C1CC(c2ccccc2)NC(=O)N1 (configuration not stated),692,-11.2% (inactive),15.5% (inactive),100%,23% (inactive),127%,-1.04,-0.999,0.572,9.39% (inactive),-0.454 (inactive),-0.000279 (inactive),0.0044 (inactive),inactive,-8.12% (inactive),11% (inactive),23.5% (inactive),–
COc1ccc(NC(=O)CSC2=C(C#N)C(c3ccco3)C3=C(CCCC3=O)N2)c(OC)c1 (configuration not stated),429,1.6% (inactive),-5.2% (inactive),95.8%,-47.9% (inactive),104%,-1.49,0.542,0.619,13.4% (inactive),-0.456 (inactive),-9.4e-06 (inactive),0.00706 (inactive),inactive,26.6% (inactive),17.5% (inactive),18.8% (inactive),–
Cc1cc(C)n(-c2nnc(C)n2/N=C/c2ccco2)n1,609,-8.3% (inactive),-21.9% (inactive),106%,-232% (inactive),159%,1.68,-0.585,0.108,20.2% (inactive),-0.501 (inactive),-5.1e-05 (inactive),0.00494 (inactive),inactive,17.4% (inactive),17.4% (inactive),24% (inactive),–
N[C@@H](C(=O)N[C@@H]1C(=O)N2C(C(=O)O)=C(Cl)CS[C@H]12)c1ccccc1,693,-2% (inactive),-5.3% (inactive),113%,-84.8% (inactive),122%,-0.332,-0.293,-0.889,7.39% (inactive),-0.441 (inactive),-5.1e-05 (inactive),0.00559 (inactive),inactive,21.4% (inactive),12.2% (inactive),28.5% (inactive),–
COc1cccc(OC)c1OCCN1CCN(C(=O)c2ccco2)CC1,361,-3.1% (inactive),10.7% (inactive),104%,-24.8% (inactive),102%,0.154,0.0392,-1.87,13.2% (inactive),-0.538 (inactive),-6.4e-05 (inactive),0.00433 (inactive),inactive,-8.27% (inactive),11.8% (inactive),17.9% (inactive),–
Cc1noc(COc2ccccc2OCC(O)CNC(C)(C)C)n1 (configuration not stated),623,-11.7% (inactive),16.2% (inactive),89.4%,-52.1% (inactive),128%,-0.283,1.24,2.27,-16.8% (inactive),-0.496 (inactive),-2.4e-05 (inactive),0.0046 (inactive),inactive,-3.71% (inactive),16.2% (inactive),99.7% (active),–
CCc1nc2sc3c(c2c(=O)o1)CCCC3,736,-8.2% (inactive),-11.4% (inactive),104%,-32.9% (inactive),130%,-0.371,-1.28,1.35,-2.07% (inactive),-0.413 (inactive),-5.4e-05 (inactive),–,inactive,8.78% (inactive),23% (inactive),35.5% (inactive),0.00552 (inactive)
C[C@]12CCC(=O)C=C1CC[C@@H]1[C@@H]2[C@@H](O)C[C@@]2(C)[C@H]1CC[C@]2(O)C(=O)CO,526,1.3% (inactive),-3.8% (inactive),63.5%,-35.4% (inactive),94.1%,-3.38,-0.793,-0.0815,5.42% (inactive),-0.459 (inactive),-3.2e-05 (inactive),0.00455 (inactive),inactive,2.91% (inactive) and -18.2% (inactive),4.18% (inactive),38.7% (inactive),–
Cc1cccc(N2C(=O)CC(N3CCN(Cc4ccc(Cl)cc4)CC3)C2=O)c1 (configuration not stated),544,-6.1% (inactive),17.3% (inactive),110%,-107% (inactive),132%,1.1,-1.84,-0.334,3.56% (inactive),-0.551 (inactive),-3.6e-05 (inactive),0.00524 (inactive),inactive,-12.9% (inactive),16.4% (inactive),18% (inactive),–
CCOC(=O)[C@H](CCc1ccccc1)N[C@@H](C)C(=O)N1CCC[C@H]1C(=O)O,512,-1.7% (inactive),-27.5% (inactive),76.9%,-7.9% (inactive),112%,1.2,0.592,-0.0475,11.3% (inactive),-0.554 (inactive),-1.6e-05 (inactive),0.00627 (inactive),inactive,34.1% (inactive),9.18% (inactive),28.5% (inactive),–
CCNC(=O)N(C)c1nncnc1C(=O)NC,435,-12.6% (inactive),6.9% (inactive),105%,-11.1% (inactive),105%,0.426,0.386,0.174,2.92% (inactive),-0.505 (inactive),-4.4e-05 (inactive),0.00736 (inactive),inactive,35.2% (inactive),18.1% (inactive),22.2% (inactive),–
CN(C)CCCN1c2ccccc2Sc2ccc(Cl)cc21,556,0% (inactive),14.2% (inactive),101%,-64.8% (inactive),123%,1.02,0.553,-0.0543,-0.828% (inactive),-0.472 (inactive),-6e-05 (inactive),0.00356 (inactive),inactive,67.6% (active) and 162% (active),16.5% (inactive),40.1% (inactive),–
Nc1ccc2[nH]ncc2c1,684,7.9% (inactive),-14.5% (inactive),106%,-64.7% (inactive),141%,0.816,1.08,-0.122,27.9% (inactive),-0.496 (inactive),-6.9e-05 (inactive),0.00441 (inactive),inactive,-11% (inactive),11.4% (inactive),31.1% (inactive),–
CC(C)Sc1nc(N2CCCC2)c2c(c1C#N)CC(C)(C)OC2,547,-6.2% (inactive),15.4% (inactive),73.8%,-59.4% (inactive),126%,1.33,-1.33,-0.539,24.4% (inactive),-0.386 (inactive),4.7e-06 (inactive),0.00612 (inactive),inactive,48.4% (inactive),14% (inactive),18.1% (inactive),–

# Reference: PubChem BioAssay
